Measurements taken from PubChem BioAssay AID686978 (National Center for Advancing Translational Sciences (NCATS), 2013).
Among all 420,000 compounds or so, about 64,000 (15%) were called active. Another 27% or so got no clear call; they are omitted. A selection follows. Unmarked numbers belong to inactive results. Calls follow the shape of the dose curve; as a rule, active = well fitted inhibition curve with a large enough effect; inconclusive = small, poorly fitted or top-dose-only effect; inactive = flat fitted curve, though single readings scatter.

assay: qHTS for Inhibitors of human tyrosyl-DNA phosphodiesterase 1 (TDP1): qHTS in cells in absence of CPT; conditions: DT40 Tdp1-/- hTDP1 cells, no CPT, ATP luminescence, 48 h; activity change, negative = growth inhibition: at 46.2 µM (top of the series); also: nearly all actives have a fitted effect of over 55% in size
How it was run: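 Chicken DT40 Tdp1-/- cells stably complemented with human TDP1 were seeded at 400 cells/well with DMSO in place of 20 nM camptothecin. After compound pinning, cells grew at least 48 hr at 37 °C; viability read by CellTiter-Glo luminescence.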
% is scaled to controls: 0 for no effect and ±100 for the full control effect; potency is read from the fitted curve at half-maximal effect.

SMILES	activity change, negative = growth inhibition	Potency
CSc1nc(O)c(Cc2ccccc2)c(=O)[nH]1	-0.545%	
CC1CC(C)CN(S(=O)(=O)c2ccc(C(=O)NN3CCOCC3)cc2)C1 (configuration not stated)	1.46%	
CC(OC(=O)c1ccc(NS(=O)(=O)c2ccc3[nH]c(=O)[nH]c3c2)cc1)C(=O)Nc1cccc(Cl)c1Cl (configuration not stated)	3.55%	
COc1cc(NC(=O)COC(=O)c2ccc([N+](=O)[O-])s2)cc(OC)c1OC	11.9%	
CC(C)(C)n1nc2c(c1NC(=O)c1ccc(S(=O)(=O)N3CCCC3)cc1)CS(=O)C2 (configuration not stated)	-21.6%	
CC(C)(C)c1ccc(S(=O)(=O)N2CCN(C(=O)c3ccc4c(c3)C(=O)N(Cc3ccncc3)C4=O)CC2)cc1	-20.4%	
COc1ccccc1Oc1ccc(N2CC(C(=O)OCC(=O)c3ccc(F)cc3)CC2=O)cc1 (configuration not stated)	-21.1%	
COc1ccc(-c2nc(Cn3c(=O)cc(C)c4c(C)nn(-c5ccccc5)c43)c(C)o2)cc1OC	5.82%	
O=C(Nc1cccc(S(=O)(=O)N2CCCCC2)c1)c1cncc(Br)c1		18.4 µM (active)
COc1ccc(C(=O)NC2CC2)cc1OC1CCN(Cc2cnn(C)c2)CC1	4.43%	
COc1ccccc1CNS(=O)(=O)c1ccc2c(c1)NC(=O)CS2	-27.6%	
Cc1ccc(C)c(S(=O)(=O)N(C)c2ccc(OC(=O)C3CCN(C(=O)c4ccc(F)cc4)CC3)cc2)c1		inactive
N#Cc1c(NC(=O)c2ccc(N3CCOCC3)c([N+](=O)[O-])c2)sc2c1CCCC2		6.51 µM (active)
CCOC(=O)N1CCN(Cc2nc3cc(NC(=O)CC)ccc3n2CC)CC1		29.1 µM (active)
O=c1c(/C=N/O)coc2ccc(Cl)cc12	-19%	
N#Cc1ccc(C(c2ccc(C#N)cc2)n2cncn2)cc1	-7.38% [at 21.1 µM]	
Cc1ccc(NC(=O)C2(N3CCC3=O)CCCCC2)cc1	10.4%	
Cc1occc(=O)c1OCc1c(Cl)cccc1Cl	12.3%	
COC(=O)c1cc(C(=O)OCC(=O)Nc2cc(C)on2)cc([N+](=O)[O-])c1	0.11%	
CC(C)c1ccc(NC(=O)COC(=O)c2ccc(CN3CCCC3=O)cc2)cc1	13.6%	
Cc1ccc(N(C(=O)CNC(=O)c2ccco2)C(C(=O)NC2CCCC2)c2ccncc2)cc1 (configuration not stated)	-6.22%	
COc1ccc(OC)c(-n2cc3c(=O)n(C)c(=O)n(C)c3c2)c1		14.6 µM (active)
Cc1c(Cl)cnc(NC(=O)COC(=O)C2CCCC2)c1Cl	14.7%	
CCCOc1ccc(N/C=C/C(=O)C(C)(C)C)cc1	-17.9%	
COC(=O)C1NN=C(C(=O)c2ccc(Br)cc2)C1c1cccc(Br)c1 (configuration not stated)	-18.6%	
Cc1ccc2c(C)c(C(=O)N(C)Cc3ccncn3)oc2c1C	15.4%	

SMILES	activity change, negative = growth inhibition	Potency
COc1ccc(C(=O)CCC(=O)Nc2cccnc2)c(OC)c1	-29.8%	
O=C(O)CCC(=O)N(Cc1ccco1)c1nc(-c2ccccc2)cs1	1.02%	
O=C(c1ccc(F)cc1)C1CCN(CCCCc2ccccc2)CC1		26.6 µM (active)
CCOC(=O)c1cccc(NC(=O)CN2C(=O)C3CC=CCC3C2=O)c1 (configuration not stated)	-23.4%	
CC1=C(C(=O)OC2CCCCC2)C(c2cccnc2)n2ncnc2N1 (configuration not stated)		20.6 µM (active)
CCCc1nc(SCC(=O)N2CCCC2)c2c(=O)n(C)c(=O)n(C)c2n1	-0.452%	
CC1(C)C2CCC1(CS(=O)(=O)NCCc1c[nH]c3ccccc13)C(=O)C2 (configuration not stated)	-19.2%	
Cc1cccc(CN2CCN(C3CN(Cc4cn(Cc5cc(C)cc(C)c5)nn4)S(=O)(=O)C3)CC2)c1 (configuration not stated)		16.4 µM (active)
COCCn1c(C)cc(C(=O)CSc2nnc(C3CC3)n2C2CC2)c1C	-6.52%	
COc1ccc(C(N)c2csc(NC(=O)Nc3cccc(C(F)(F)F)c3)n2)cc1 (configuration not stated)		13 µM (active)
O=C1C2C3C=CC(C3)C2C(=O)N1c1ncc([N+](=O)[O-])s1 (configuration not stated)	11.5%	
COc1cc(NC(=O)COC(=O)c2cnc(C)cn2)c(C)cc1[N+](=O)[O-]	15.3%	
O=C(NC1Cc2ccccc2C1)c1cc(COc2cccc(C(F)(F)F)c2)on1	-11.7%	
O=c1ccc2cc(S(=O)(=O)Nc3ccccc3F)ccc2o1	-31.6%	
COc1ccc(CNC(=O)c2cc(=O)c3c(C)cc(C)cc3o2)cc1	-23.3%	
O=C(O)c1ccc(S(=O)(=O)N2CCOCC2)o1	-2.82%	
Cc1ccccc1OCC(=O)N(Cc1cccc(F)c1)C1CCS(=O)(=O)C1 (configuration not stated)	2.13%	
O=C(Oc1ccc2c(c1)CCC2)N1CCOCC1	-7.1%	
Cc1ccc(CNC(=O)COC(=O)C2CCC2)cc1	2.95%	
O=S1(=O)CC(N2CCN(CCO)CC2)CN1Cc1cn(Cc2cccc(Cl)c2)nn1 (configuration not stated)	6.99%	
COc1ccc(/C(O)=C2\C(=O)C(=O)N(Cc3ccco3)C2c2ccc(OC)cc2OC)cc1 (configuration not stated)	-12.4%	
CC1(C)CC(CNCCC(c2ccc(F)cc2)c2ccco2)CCO1 (configuration not stated)		14.6 µM (active)
CCOc1ccc(S(=O)(=O)NCC2CCCO2)cc1 (configuration not stated)	-16%	
Cc1cc(NC(=O)CCC(=O)N(c2ccccc2)C(C(=O)NC2CCCC2)c2ccncc2)no1 (configuration not stated)	-2.03%	
c1ccc(-c2csc(N3CCc4ccccc4C3)n2)cc1	-1.48%	
FC(F)(F)c1nnc2ccc(N3CCN(c4ccccc4)CC3)nn12	-23.8%	
